A word on the viability: it is a read-out of living cells in per cent, often relative to untreated cells.

Each structure is given as a SMILES string. Where “and” joins values, the source holds several entries; their conditions need not be identical. Identical values can stand only once. Records with an inconclusive call do not appear. A number with no mark means an inactive call. Calls of active or inactive are those of the source. Calls come from the whole dose curve; as a rule, active = well fitted curve in the direction sought with a large enough effect; inconclusive = small, poorly fitted or top-dose-only effect, or another doubt; inactive = no such curve, though single readings can be large; an effect the other way counts as inactive or inconclusive.

Results on 9 compounds are retold here after PubChem BioAssay (NCATS).

Assay [1] has as its target Cellular tumor antigen p53 (Homo sapiens) (UniProt P04637). In words: Primary qHTS for small molecule compounds that upregulate eGFP-tagged delta133p53alpha (in N-terminal) cells. (AID 2060322).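 For activation: 0% = DMSO vehicle and 100% = reference activator.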 Note: nearly all actives have a fitted effect of over 75% in size. Particulars: NCI-H358 eGFP-delta133p53alpha fluorescence, 24 h; activation: active compounds read high. The procedure, abridged:
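NCI-H358 cells pre-induced 24 h with 10 ng/ml doxycycline to express N-terminal eGFP-delta133p53alpha, then dosed 24 h at 37C without doxycycline; fixed, Hoechst-stained, GFP intensity by laser scanning cytometry, normalized to DMSO (0%) and 57.5 uM 5-azacytidine (100%).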

The nature of assay [2]: BET inhibitor-based combinations targeting novel dependencies in MECOM-rearranged (r) AML: SET-2 cell line (AID 2202231).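 For viability: plate controls were DMSO treated cells for no effect and wells without cells for full effect.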 Note: nearly all actives have a fitted effect of over 35% in size. The conditions noted are these: SET-2 AML cells viability, CellTiter-Glo luminescence, 48 h; viability: active compounds read low, concentration not given here. The procedure, abridged: (§1)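 500 cells/well; 11-pt dose curve; 48 h, standard incubator; CellTiter-Glo luminescence after 15 min RT; DMSO/empty-well normalization; AUC plus Z-AUC (mean-centered within each line).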
In general terms: Cellular ATP, detected with luciferase, serves as a proxy for viable cell number.

Assay [3] can be described thus: BET inhibitor-based combinations targeting novel dependencies in MECOM-rearranged (r) AML: OCI-AML3 cell line (AID 2202232). Note: nearly all actives have a fitted effect of over 35% in size. The conditions noted are these: CellTiter-Glo luminescence, 48 h; Potency: OCI-AML3 viability; series mostly up to 46 µM. The procedure, abridged: as §1
The nature of assay [4]: BET inhibitor-based combinations targeting novel dependencies in MECOM-rearranged (r) AML: HNT-34 cell line (AID 2202234). Note: nearly all actives have a fitted effect of over 35% in size. Particulars: HNT-34 AML viability, CellTiter-Glo luminescence, 48 h; series mostly up to 46 µM. In a few lines: (§2)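 Cells were plated at 500 per well and exposed to each drug across an 11-point dose range for 48 hr at standard incubator conditions. Viability was read by CellTiter-Glo luminescence, and activity was expressed as AUC and per-cell-line Z-transformed AUC.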

Assay [5] is described as follows: BET inhibitor-based combinations targeting novel dependencies in MECOM-rearranged (r) AML: UCSD-AML1 cell line (AID 2202235). Note: nearly all actives have a fitted effect of over 40% in size. The conditions noted are these: UCSD-AML1 AML cells viability, CellTiter-Glo, 48 h; series mostly up to 46 µM. In a few lines:
as §2

Assay [6] can be described thus: BET inhibitor-based combinations targeting novel dependencies in MECOM-rearranged (r) AML: AML-194 cell line (AID 2202237; note: nearly all actives have a fitted effect of over 40% in size). Particulars: AML-194 (MECOM-r AML) viability, CellTiter-Glo, 48 h; series mostly up to 46 µM. The procedure, abridged:
as §1

A short description of assay [7]: BET inhibitor-based combinations targeting novel dependencies in MECOM-rearranged (r) AML: AML-191 cell line (AID 2202236; note: nearly all actives have a fitted effect of over 35% in size). Particulars: AML-191 viability, CellTiter-Glo luminescence, 48 h; series mostly up to 46 µM. The procedure, abridged:
as §1

Assay [8] in a line: BET inhibitor-based combinations targeting novel dependencies in MECOM-rearranged (r) AML: MV-4-11 cell line (AID 2202233). Note: nearly all actives have a fitted effect of over 45% in size. The conditions noted are these: MV-4-11 AML viability, CellTiter-Glo luminescence, 48 h; series mostly up to 46 µM. The procedure, abridged: as §2
Potency is the fitted concentration of half-maximal effect.

Chain of Cellular tumor antigen p53 (Homo sapiens) (P04637 whole entry, looked up): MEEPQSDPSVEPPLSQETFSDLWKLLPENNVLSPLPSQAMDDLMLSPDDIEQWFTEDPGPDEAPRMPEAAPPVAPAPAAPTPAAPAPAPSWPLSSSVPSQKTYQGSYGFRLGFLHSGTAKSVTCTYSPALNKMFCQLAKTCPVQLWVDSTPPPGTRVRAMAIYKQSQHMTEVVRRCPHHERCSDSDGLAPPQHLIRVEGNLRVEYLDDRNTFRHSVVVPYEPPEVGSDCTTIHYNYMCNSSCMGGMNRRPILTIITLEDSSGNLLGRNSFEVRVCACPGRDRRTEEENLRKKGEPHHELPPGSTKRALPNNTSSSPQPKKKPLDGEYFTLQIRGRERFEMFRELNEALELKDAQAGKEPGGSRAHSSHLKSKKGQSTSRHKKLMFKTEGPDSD

As to `Cn1c(=O)c(F)c(Nc2ccc(I)cc2F)c2c(=O)n(C[C@@H](O)CO)cnc21`, the activation in assay [1] is 15.6%. For the same compound, the Potency was 16.6 µM (active) in assay [2], 0.0059 µM (active) in assay [3], 0.0833 µM (active) in assay [4] and 1.32 µM (active) in assay [5].
With `CCCCCCCCCCCCc1ccc(S(=O)(=O)Nc2nncs2)cc1`, the activation in assay [1] is -6.63%. Besides, in assay [2], the viability is 118%. Also, the Potency entry in assay [3], in assay [4], in assay [5] and in assay [6] was “inactive” throughout.
As for `CC(C)C[C@@H](C(=O)N[C@H](C(=O)OC1CCCC1)c1ccccc1)[C@H](O)C(=O)NO`, the activation in assay [1] was 10.8%. Moreover, the Potency was 14.8 µM (active) in assay [2]; 13.2 µM (active) in assay [3]; 18.6 µM (active) in assay [4]; 20.9 µM (active) in assay [5]; 20.9 µM (active) in assay [7].
In the case of `CC(C)C[C@H](NC(=O)[C@H](CCc1ccccc1)NC(=O)CN1CCOCC1)C(=O)N[C@@H](Cc1ccccc1)C(=O)N[C@@H](CC(C)C)C(=O)[C@@]1(C)CO1`, the Potency is 110 nM (active) and 273 nM (active) in assay [1]; 0.0833 µM (active) in assay [2]; 0.0209 µM (active) in assay [3]; 0.0235 µM (active) in assay [4]; 0.0417 µM (active) in assay [5]; 0.0525 µM (active) in assay [7]. Moreover, the Potency in assay [6] was 0.0525 µM (active).
`COc1cc(C(=O)NS(=O)(=O)c2ccccc2C)ccc1Cc1cn(C)c2ccc(NC(=O)OC3CCCC3)cc12`: in assay [1], the activation was 105%. In assay [2], the viability was 119%. Further, the Potency entry in assay [3], in assay [4], in assay [7] and in assay [6] was “inactive” each time.
For `O=C(O)CCCCC(CCSCc1ccccc1)SCc1ccccc1` (configuration not stated), the activation in assay [1] was 1.42%. In assay [2], the viability was 107%. The Potency result in assay [3], in assay [4], in assay [5], in assay [7] and in assay [6] was “inactive” in each case.
For `CN(N=O)C(=O)N[C@@H]1[C@@H](O)[C@H](O)[C@@H](CO)O[C@@H]1O`, in assay [1], the activation is -14.1%. In addition, the viability in assay [2] was 101%. The Potency result in assay [3], in assay [4], in assay [5] and in assay [6] was “inactive” throughout.
As for `O=C(O)CCNC(=O)c1ccc(N=Nc2ccc(O)c(C(=O)O)c2)cc1`, in assay [1], the activation is -19.8% and -1.86%. Moreover, the viability in assay [2] is 118%. The Potency result in assay [8], in assay [4], in assay [5], in assay [7] and in assay [6] was “inactive” throughout.
`C=Cc1c(C)c2cc3nc(cc4[nH]c(cc5nc(cc1[nH]2)C(C)=C5CCC(=O)O)c(CCC(=O)OC)c4C)[C@@]1(C)C3=CC=C(C(=O)OC)[C@H]1C(=O)OC`: the activation in assay [1] is 9.63%. Moreover, the viability in assay [2] was 97.6%. The values for the Potency in assay [8] and in assay [4] were 26.3 µM (active) and 18.6 µM (active), respectively. The Potency result in assay [5], in assay [7] and in assay [6] was “inactive” each time.
